Reference: PubChem BioAssay (EPA / NIEHS)
Inconclusive results are not listed. The source made the active and inactive calls. The calls were made as follows: active = hit-call score of the fitted dose curve at least 0.9, where 1 is the maximum; inconclusive = response in the unintended direction; inactive = score below 0.9.

Molecular target: Nuclear receptor subfamily 1 group I member 2 (Homo sapiens) (UniProt O75469)
Test: NVS_NR_hPXR: NovaScreen (NVS) Nuclear Receptor Binding Assay for human Pregnane X Receptor (PXR) (AID 2283365);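 also: a drop in FRET signal versus DMSO baseline means the compound binds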
Method in brief: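 Read-out: TR-FRET, human PXR, 2 h post-dosing, cell-free. Loss of signal vs DMSO taken as binding activity; 25 uM primary, concentration series secondary.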

Sequence of Nuclear receptor subfamily 1 group I member 2 (Homo sapiens) (O75469 whole entry, looked up): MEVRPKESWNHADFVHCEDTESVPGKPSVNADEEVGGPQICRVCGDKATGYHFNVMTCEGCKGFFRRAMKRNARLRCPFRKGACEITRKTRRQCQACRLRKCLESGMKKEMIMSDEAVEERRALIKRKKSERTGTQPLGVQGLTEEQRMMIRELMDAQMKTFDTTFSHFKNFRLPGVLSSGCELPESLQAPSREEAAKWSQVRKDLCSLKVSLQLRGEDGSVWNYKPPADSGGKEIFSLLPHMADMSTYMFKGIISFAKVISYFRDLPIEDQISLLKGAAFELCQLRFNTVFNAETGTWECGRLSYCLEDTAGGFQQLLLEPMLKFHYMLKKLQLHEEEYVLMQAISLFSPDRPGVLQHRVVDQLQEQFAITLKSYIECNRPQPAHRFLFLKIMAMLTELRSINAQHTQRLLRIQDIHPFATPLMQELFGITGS

Row | SMILES | outcome | AC50
1 | O=C(NC(=O)c1c(F)cccc1F)Nc1ccc(Oc2ccc(C(F)(F)F)cc2Cl)cc1F | inactive | –
2 | CCC(=O)c1ccc(Cl)cc1 | inactive | –
3 | Cc1ccc(C)c2ccccc12 | inactive | –
4 | CC(C)[C@@H](C(=O)O[C@@H](C#N)c1cccc(Oc2ccccc2)c1)c1ccc(Cl)cc1 | inactive | –
5 | CCCCCCCCCCCCCCCC[N+](C)(C)C | – | 899 nM (active)

Molecular target: Peroxisome proliferator-activated receptor gamma (Homo sapiens) (UniProt P37231)
Test: NVS_NR_hPPARg: NovaScreen (NVS) Nuclear Receptor Binding Assay for human Peroxisome Proliferator-activated Receptor gamma (PPARg) (AID 2283370)
Method in brief: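 Extracted receptor protein, cell-free; compound incubated 2 h then fluorescence polarization read. Baseline: DMSO. Actives from 25 uM duplicate screen re-run across concentrations.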

Sequence of Peroxisome proliferator-activated receptor gamma (Homo sapiens) (P37231 whole entry, looked up): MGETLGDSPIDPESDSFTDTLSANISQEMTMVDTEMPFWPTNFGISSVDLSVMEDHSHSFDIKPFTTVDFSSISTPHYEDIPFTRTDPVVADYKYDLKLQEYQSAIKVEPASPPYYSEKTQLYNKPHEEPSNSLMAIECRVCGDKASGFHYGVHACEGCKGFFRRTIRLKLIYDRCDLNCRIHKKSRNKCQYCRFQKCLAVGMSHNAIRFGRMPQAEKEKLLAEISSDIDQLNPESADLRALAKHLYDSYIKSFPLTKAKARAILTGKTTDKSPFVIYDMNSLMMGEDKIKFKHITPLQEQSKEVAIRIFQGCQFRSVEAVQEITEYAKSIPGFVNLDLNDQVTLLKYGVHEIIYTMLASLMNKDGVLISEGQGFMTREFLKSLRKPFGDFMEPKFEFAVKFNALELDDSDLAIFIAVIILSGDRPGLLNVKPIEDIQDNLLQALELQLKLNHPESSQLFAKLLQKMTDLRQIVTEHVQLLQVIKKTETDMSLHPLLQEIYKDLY

Row | SMILES | outcome
6 | CC(=O)C=Cc1ccccc1 | inactive
7 | O=C(O)CCl | inactive
8 | CC(C)[C@@H](C(=O)O[C@@H](C#N)c1cccc(Oc2ccccc2)c1)c1ccc(Cl)cc1 | inactive

Molecular target: Agonist Androgen Response Element (ARE), AR (gene 367) (UniProt P10275)
Test: OT_AR_ARELUC_AG_1440: Odyssey Thera (OT) 24-hour CHO-K1 Luciferase Assay for Agonist Androgen Response Element (ARE) (AID 2283379)
Method in brief: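 Seed CHO-K1 cells; dose compounds for 24 h; add D-luciferin plus ATP in PBS; read luminescence. Signal increase relative to vehicle defines agonist activity, with at least 3 replicate wells per sample.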

Sequence of Agonist Androgen Response Element (ARE), AR (gene 367) (P10275 whole entry, looked up): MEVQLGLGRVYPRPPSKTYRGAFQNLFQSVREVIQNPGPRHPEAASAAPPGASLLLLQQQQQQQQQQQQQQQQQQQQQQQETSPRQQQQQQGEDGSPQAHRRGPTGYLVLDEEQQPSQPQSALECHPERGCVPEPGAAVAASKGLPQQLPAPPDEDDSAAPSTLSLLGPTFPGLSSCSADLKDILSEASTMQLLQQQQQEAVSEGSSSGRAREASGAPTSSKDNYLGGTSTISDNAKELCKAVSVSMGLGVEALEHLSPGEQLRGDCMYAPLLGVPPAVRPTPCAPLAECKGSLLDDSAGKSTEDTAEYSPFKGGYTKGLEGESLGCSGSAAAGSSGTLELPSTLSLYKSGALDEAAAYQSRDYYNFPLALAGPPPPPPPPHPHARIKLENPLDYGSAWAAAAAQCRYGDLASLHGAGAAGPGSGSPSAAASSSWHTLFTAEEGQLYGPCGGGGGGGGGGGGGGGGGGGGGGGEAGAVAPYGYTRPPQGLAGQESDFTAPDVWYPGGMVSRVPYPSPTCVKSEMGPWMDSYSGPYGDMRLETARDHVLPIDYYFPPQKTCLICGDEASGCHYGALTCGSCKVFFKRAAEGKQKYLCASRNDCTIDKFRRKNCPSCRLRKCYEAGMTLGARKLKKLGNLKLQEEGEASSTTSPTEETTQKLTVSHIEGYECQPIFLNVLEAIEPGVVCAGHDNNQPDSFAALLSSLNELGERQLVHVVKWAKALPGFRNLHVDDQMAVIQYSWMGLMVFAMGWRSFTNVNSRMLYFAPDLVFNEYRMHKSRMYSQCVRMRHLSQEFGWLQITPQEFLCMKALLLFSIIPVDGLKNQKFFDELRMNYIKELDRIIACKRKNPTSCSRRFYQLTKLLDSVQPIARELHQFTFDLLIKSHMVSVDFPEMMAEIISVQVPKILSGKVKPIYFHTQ

Row | SMILES | outcome
9 | CN(C)N | inactive
10 | Cc1ccc(C)c2ccccc12 | inactive
11 | c1ccc2c(c1)CCCC2 | inactive

Molecular target: Estrogen receptor beta (Homo sapiens) (UniProt Q92731)
Test: OT_ER_ERbERb_1440: Odyssey Thera (OT) 24-hour HEK293T Protein-Complementation Assay for Estrogen Receptor-beta/-beta Homodimer (AID 2283380);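 also: fluorescence gain from ER beta LBD homodimer complementation read by laser scanning cytometry; scored as signal increase over DMSO baseline for both agonists and antagonists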
Method in brief: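 HEK293T cells stably expressing human ER-beta LBD (aa 310-547) PCA homodimer pair, dosed 24 h; formaldehyde-fixed, Draq5-stained. Readout: increase in nuclear (agonist) or nuclear plus cytoplasmic (antagonist) fluorescence intensity versus DMSO, gain-of-signal fitting.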

Sequence of Estrogen receptor beta (Homo sapiens) (Q92731 whole entry, looked up, the tested form may be a part): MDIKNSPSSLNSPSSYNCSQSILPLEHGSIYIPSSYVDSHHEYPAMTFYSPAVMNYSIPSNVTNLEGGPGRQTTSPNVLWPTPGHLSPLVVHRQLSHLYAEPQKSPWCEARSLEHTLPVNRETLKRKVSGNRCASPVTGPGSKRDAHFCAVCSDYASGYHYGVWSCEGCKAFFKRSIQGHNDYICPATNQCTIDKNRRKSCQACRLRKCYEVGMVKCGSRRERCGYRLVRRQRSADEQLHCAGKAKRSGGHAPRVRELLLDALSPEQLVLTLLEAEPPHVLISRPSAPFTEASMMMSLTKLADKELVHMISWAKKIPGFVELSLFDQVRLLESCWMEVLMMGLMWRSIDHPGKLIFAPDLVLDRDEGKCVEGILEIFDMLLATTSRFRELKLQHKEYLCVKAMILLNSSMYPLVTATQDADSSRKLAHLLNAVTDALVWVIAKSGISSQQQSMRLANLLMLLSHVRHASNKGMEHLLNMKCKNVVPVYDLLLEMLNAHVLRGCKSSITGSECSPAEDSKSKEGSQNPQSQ

Row | SMILES | outcome | AC50
12 | O=C(O)CCl | inactive | –
13 | Cc1ccc(C)c2ccccc12 | inactive | –
14 | CCOC(=O)C1OC1(C)c1ccccc1 (centres undefined) | – | 37.3 µM (active)
